PLC-gamma1 inh: inhibitors of human phospholipase C gamma1; hit rate 0.84% among 370,000; purified PLC-gamma1, fluorogenic substrate, fluorescence; inhibition, % at 12.2 µM; AID 720700; P19174; in the data active = inhibition above about 9.5%
PLCb3 inh: blocks human PLC-beta3 enzyme activity. Q01970. hit rate 0.18% among 370,000. Purified PLC-beta3, fluorogenic substrate, fluorescence. inhibition, % at 12.2 µM; in the data active = inhibition above about 11%;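 also: 0% = median of compound wells on plate and 100% = full blocker control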
ADAM17 inh: inhibitors of human ADAM17 | AID 720648 | recombinant ADAM17, EDANS/DABCYL FRET peptide cleavage | inhibition, % at 6.95 µM | hit rate 0.83% among 370,000;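 active = inhibition above the mean of compounds lying between control limits plus 3 SD, set per campaign, cut at about 8.5% in these data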;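 also: 0% = DMSO-only wells as the low control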
KLK7 zymogen act: proKLK7 (human) activation, primary screen. activation, % at 7 µM. purified proKLK7, EDANS-DABCYL substrate fluorescence; 100% is mature enzyme control, 0% vehicle. AID 652039. P49862. hit rate 0.9% among 370,000;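 active = activation above the mean of all tested compounds plus 3 SD, computed per campaign excluding outliers beyond control limits, cut at about 13% in these data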
Target sequence (P49862 whole entry, looked up): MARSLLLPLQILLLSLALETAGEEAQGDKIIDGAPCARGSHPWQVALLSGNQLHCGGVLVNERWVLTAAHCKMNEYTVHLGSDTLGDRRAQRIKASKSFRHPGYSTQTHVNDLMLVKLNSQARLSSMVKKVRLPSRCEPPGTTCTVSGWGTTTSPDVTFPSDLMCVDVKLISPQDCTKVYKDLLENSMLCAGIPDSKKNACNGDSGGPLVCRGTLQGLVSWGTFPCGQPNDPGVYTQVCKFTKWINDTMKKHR
sPLA2-III inh: Inhibits HGIII-sPLA2 liposome hydrolysis, primary screen. hit rate 0.56% among 370,000. inhibition, % at 12.2 µM. QFRET BODIPY PC-A2 liposome hydrolysis, fluorescence. Q9NZ20;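 active = inhibition above mean plus 3 SD of compounds lying within the high and low control bounds, cut at about 19% in these data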;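 also: 0% = median of test compound wells and 100% = no enzyme DMSO wells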
Target sequence (Q9NZ20 whole entry, looked up): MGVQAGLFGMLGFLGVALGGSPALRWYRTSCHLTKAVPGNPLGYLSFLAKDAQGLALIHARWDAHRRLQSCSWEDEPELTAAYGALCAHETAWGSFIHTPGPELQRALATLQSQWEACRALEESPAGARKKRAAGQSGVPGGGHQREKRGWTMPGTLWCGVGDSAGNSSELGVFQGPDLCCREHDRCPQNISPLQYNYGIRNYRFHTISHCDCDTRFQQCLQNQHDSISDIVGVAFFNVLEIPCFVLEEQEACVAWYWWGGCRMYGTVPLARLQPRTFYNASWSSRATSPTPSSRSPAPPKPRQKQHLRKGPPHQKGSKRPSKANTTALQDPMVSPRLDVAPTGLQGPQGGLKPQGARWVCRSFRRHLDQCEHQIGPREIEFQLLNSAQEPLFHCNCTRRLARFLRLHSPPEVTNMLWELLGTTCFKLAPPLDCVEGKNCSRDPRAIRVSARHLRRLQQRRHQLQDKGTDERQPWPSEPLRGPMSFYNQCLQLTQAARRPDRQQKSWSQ
ADAM10 inh: inhibits human ADAM10; hit rate 0.62% among 370,000; recombinant ADAM10, EDANS/DABCYL FRET peptide cleavage, 3 h; inhibition, % at 7 µM; AID 720582; O14672;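 active = inhibition above a per-campaign cutoff equal to the mean of compounds falling between control-based bounds plus 3 SD, cut at about 20% in these data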;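 also: 0% = DMSO wells while the 100% control is not disclosed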
ADAM10 confirm: confirmation of inhibitors of human ADAM10 | AID 743208 | inhibition, % at 6.95 µM | ADAM10 QFRET peptide cleavage, EDANS fluorescence | shares compounds with ADAM10 inh | hit rate 1% among 2,100;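 active = inhibition above about 20% chosen separately for each screening run, limit read from the data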;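 also: 0% = DMSO wells and 100% = marimastat wells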
ADAM17 ctr: ADAM17 inhibition, counter-screen for ADAM10 exosite hits; ADAM17 QFRET peptide cleavage, EDANS fluorescence; AID 743214; shares compounds with ADAM10 inh; inhibition, % at 6.95 µM; hit rate 0.5% among 2,100;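 active = mean triplicate inhibition above the solvent-only control wells' mean plus 3 SD, cut at about 12% in these data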;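 also: 0% = DMSO wells and 100% = marimastat wells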
The depositor's hits bear a star; i = inactive; · = no result given. Shown are actives, neighbours in structure and some others; about 3.4% of the full set was active somewhere.

SMILES | PLC-gamma1 inh | PLCb3 inh | ADAM17 inh | KLK7 zymogen act | sPLA2-III inh | ADAM10 inh | ADAM10 confirm | ADAM17 ctr
O=C(Nc1ccn(Cc2ccccc2F)n1)c1ccc(COc2ccc(Br)cc2)cc1 | -1.6 | -6.0 | 3.3 | -0.4 | -9.4 | 19.9* | 4.9 | 0.6
COC(=O)[C@]12C[C@H](CC(=O)NCCC(C)C)C(=O)N(Cc3ccccc3)C1=C[C@H](COCc1ccccc1)O[C@@H]2C | -3.2 | -1.6 | -2.1 | -0.5 | -8.2 | 3.5 | · | ·
Nc1nc(Cl)cc(N2CCC(c3cc(-c4ccc(Cl)cc4)n[nH]3)CC2)n1 | 2.3 | 4.0 | 6.0 | 0.0 | -67.7 | 32.4* | 5.3 | 2.0
C[C@H](O)[C@@H]1C(=O)N2CCc3c([nH]c4c(-c5ccccc5)cccc34)[C@@H]2C[C@@H]1N(C)C(=O)Nc1cccc2ccccc12 | -107.8 | -134.4 | -87.9 | -12.1 | -7.3 | -342.8 | · | ·
CCCN(CCC)S(=O)(=O)c1ccc(C(=O)NCc2n[nH]c(=S)n2-c2ccc(Cl)c(Cl)c2)cc1 | 4.5 | -1.9 | 6.2 | -0.2 | -15.1 | 24.4* | 0.7 | 0.7
C[C@H](CO)N1C[C@H](C)[C@H](CN(C)C(=O)c2ccccc2)OCc2cnnn2CCCC1=O | 1.6 | 1.1 | -2.2 | 0.9 | 1.2 | -2.5 | · | ·
Cc1ccc(S(=O)(=O)Nc2ccccc2NS(=O)(=O)c2ccc(C)cc2)cc1 | 0.1 | 0.8 | 5.1 | 0.7 | -52.9 | 22.5* | 4.9 | 0.6
CCCN(CCC)Cc1cc(=O)oc2cc3c(cc12)CCC3 | -15.5 | -27.8 | -10.2 | 0.1 | 4.7 | -18.8 | · | ·
CCOC(=O)C1CCN(C(=O)C(C)(C)NC(=O)Nc2ccc(Cl)cc2Cl)CC1 | 5.0 | 0.7 | 1.8 | · | 5.9 | 3.7 | · | ·
CC1(C(=O)N2CCC(CC3CC(c4cccc(Br)c4)=NO3)(C(=O)NCC3CCCCC3)CC2)CC1 (stereo unspecified) | 6.0 | 6.4 | 4.1 | 0.5 | -11.6 | 25.3* | 0.1 | 2.7
COc1ccc2c(c1)OC[C@H]1[C@H]2N2C(=O)CN(Cc3ccc(C)cc3)C(=O)[C@@]2(C)[C@H]1c1ccccc1 | 1.8 | 1.8 | 2.1 | -0.6 | -4.5 | 20.1* | 6.2 | 1.6
CN(C)CCNC(C(=O)Nc1cccc(C(F)(F)F)c1)c1ccccc1 (stereo unspecified) | 2.4 | 3.9 | -1.2 | 0.4 | -9.0 | -9.9 | · | ·
O=C(CN1C(=O)C2C3C=CC(C4CC34)C2C1=O)Nc1cnc2ccccc2c1 (stereo unspecified) | 2.2 | 4.2 | -1.2 | 0.1 | -3.1 | 8.2 | · | ·
CN(CCc1ccccc1)C(=O)c1cc2ccccn2n1 | -1.1 | 7.3 | -1.5 | 0.4 | -3.1 | -4.2 | · | ·
CCCCn1c(=NC(=O)c2cccnc2)c(C(=O)OCC)cc2c(=O)n3ccccc3nc21 | -166.1 | -206.7 | -223.9 | 4.4 | 3.1 | i | · | ·
CCc1c(-c2ccc(OC)cc2)ncn1CCc1ccccc1OC | 2.9 | 4.3 | 2.6 | 0.8 | 3.3 | 4.4 | · | ·
O=C(Cn1ncc2c1-c1ccccc1OC2)Nc1ccc(S(=O)(=O)N2CCCCC2)cc1 | 5.3 | 3.9 | 10.1* | 0.5 | -31.2 | 22.4* | 7.5 | 2.1
CCc1cc(-c2[nH]ncc2-c2ccc3c(c2)OCO3)c(O)cc1O | -4.3 | -2.9 | 1.8 | -0.2 | -40.2 | 6.2 | · | ·
COC(=O)[C@]12C[C@H](CC(=O)NCc3ccc(OC)c(OC)c3)C(=O)N(Cc3cccc4ccccc34)C1=C[C@H](C1CCCC1)O[C@@H]2C | 3.9 | 4.2 | 7.7 | 0.6 | -9.2 | 24.1* | 8.1 | 3.1
Cc1onc(-c2ccccc2Cl)c1C(=O)Nc1cccc(-c2nc3ncccn3c2C)c1 | i | i | i | -1.2 | -11.4 | i | · | ·
COC(=O)[C@]12C[C@H](CC(=O)NCCC(C)C)C(=O)N(Cc3ccco3)C1=C[C@H](COCc1ccccc1)O[C@@H]2C | -1.8 | -4.7 | -3.5 | 0.1 | 1.1 | 52.9* | 1.1 | 0.0
C[C@]12C(=O)N(c3ccc(Br)cc3)C(=O)N1[C@@H]1c3ccccc3OC[C@@H]1[C@H]2c1ccccc1 | 3.3 | 5.9 | 8.2 | 0.9 | -1.4 | 22.7* | 6.6 | 1.1
OC(CN1CCN(c2ccccn2)CC1)Cn1c2ccc(Cl)cc2c2cc(Cl)ccc21 (stereo unspecified) | 2.5 | -0.3 | 7.8 | -0.3 | -18.1 | 21.7* | 10.4 | 4.0
O=C(Nc1ccccc1F)O[C@@H]1CC[C@@]23CCCN2C(=O)CCC[C@H]3C1 | -3.6 | 1.4 | -0.8 | · | -1.0 | -1.5 | · | ·
CCCn1nc([N+](=O)[O-])c(C(C#N)c2nc3ccccc3o2)c(Cl)c1=O (stereo unspecified) | 2.0 | 0.1 | 7.4 | -0.5 | 2.7 | 21.4* | 1.5 | -0.1
SMILES | PLC-gamma1 inh | PLCb3 inh | ADAM17 inh | KLK7 zymogen act | sPLA2-III inh | ADAM10 inh | ADAM10 confirm | ADAM17 ctr
O=C(Nc1cc(Cl)ccc1O)c1cc2n(n1)C(C(F)(F)F)CC(c1ccc3c(c1)OCO3)N2 (stereo unspecified) | -18.4 | -20.6 | 8.5 | -0.4 | -28.5 | 29.2* | 5.7 | 1.9
Cc1ccc(N2CCN(CC(O)COc3cccc4ccccc34)CC2)cc1 (stereo unspecified) | 7.5 | -4.9 | 4.0 | -0.2 | 9.8 | 20.4* | 4.8 | 0.4
COC(=O)C1=C(C)N(Cc2cccc(C(F)(F)F)c2)C(=NCc2ccc(OC)cc2)NC1c1ccc(Cl)cc1 (stereo unspecified) | 0.5 | 3.4 | 0.0 | -0.1 | 11.4 | 8.6 | · | ·
C=CCNC(=O)c1c(CSc2ccc(Cl)cc2)noc1C(=O)NCc1ccccc1 | 3.5 | -4.8 | 7.6 | 0.9 | -1.6 | 20.9* | 6.0 | 2.9
C[C@@H]1[C@@H](O)C[C@@]2(C[C@H](O)c3cc(Cl)cc(Cl)c3O2)O[C@H]1c1ccccc1Cl | 0.7 | -1.0 | 6.3 | 0.7 | -21.3 | 25.8* | 4.8 | 1.7
O=C(COc1ccc(S(=O)(=O)Nc2ccccc2)cc1)NCc1ccccn1 | 0.4 | -7.8 | -3.4 | -0.2 | -6.9 | 74.5* | -0.8 | -0.3
COCCCN(C(=O)c1cc2c(s1)CCCCC2)c1c(N)n(Cc2ccccc2)c(=O)[nH]c1=O | 0.6 | 2.0 | 3.2 | 0.4 | -5.4 | 20.4* | -0.7 | 0.0
COc1ccc(C(=O)N/N=C/c2ccc(OC)c(COc3ccccc3)c2)cc1 | 2.0 | -9.3 | 0.6 | 0.9 | -3.9 | 70.8* | 11.7 | 3.9
COc1ccc(CNC(=O)c2c(N)[nH]c(C(=O)c3ccccc3)c2-c2ccc3ccccc3c2)cc1OC | -10.0 | -12.5 | 5.6 | 0.3 | -0.2 | 15.8 | · | ·
COc1ccc(NC(=S)NC(=O)c2cccnc2)cc1 | -0.2 | -3.6 | -1.4 | -0.4 | 16.7 | 5.6 | · | ·
O=C(Nc1ccc2c(c1)Cc1ccccc1-2)NC1CCCCN(Cc2ccc(Cl)cc2)C1=O (stereo unspecified) | 4.0 | -3.0 | -10.8 | 0.5 | 13.4 | -24.0 | · | ·

High-throughput results (PubChem)
